Measured values published in the supplement of paper PMC8975748.
Counter-ions that a name gives are not always drawn.

test system: Saccharomyces cerevisiae BY4741 SeMeCo community; assay: z-score of subpopulation abundance vs DMSO median, subpopulation auxotrophic for HLUM; higher = larger share of this subpopulation than in DMSO controls; conditions: 10 µM; 24 h; SM minimal medium; subpopulation (auxotrophy): HLUM
Description: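 Fluorescent four-plasmid SeMeCo (self-establishing metabolically cooperating S. cerevisiae BY4741 community; plasmids pH-mRuby2, pL-mWasabi, pU-eCFP, pM-TagRFP657) was grown 24 h in minimal SM medium with each Selleck FDA-approved drug at 10 µM in 384-well plates. Cells were fixed and imaged by high-content confocal microscopy. For each auxotrophic subpopulation (and the prototroph), a z-score gives the deviation from the DMSO vehicle-control population median.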

| SMILES | z-score of subpopulation abundance |
| --- | --- |
| Nc1ccncc1 [4-Aminopyridine] | -0.46 |
| COc1cc2c(cc1OC)C1CC(=O)C(CC(C)C)CN1CC2 (stereo not given) [Tetrabenazine (Xenazine)] | 2.34 |
| C=CC[C@]1(O)CC[C@H]2[C@@H]3CCC4=CC(=O)CCC4=C3C=C[C@@]21C [Altrenogest] | -0.9 |
| CC(=O)O[C@H]1C[C@@H]2CC[C@@H]3[C@H](CC[C@@]4(C)[C@H]3C[C@H]([N+]3(C)CCCCC3)[C@@H]4OC(C)=O)[C@@]2(C)C[C@@H]1[N+]1(C)CCCCC1 [Pancuronium dibromide] | -0.93 |
| C=CN1CCCC1=O.II [Povidone iodine] | 0.32 |
| Cn1cc(C2=C(c3cn(C4CCN(Cc5ccccn5)CC4)c4ccccc34)C(=O)NC2=O)c2ccccc21 | -0.35 |
| C=C(C)[C@H]1Cc2c(ccc3c2O[C@@H]2COc4cc(OC)c(OC)cc4[C@@H]2C3=O)O1 [Rotenone (Barbasco)] | 0.56 |
| NCCc1c[nH]c2ccc(O)cc12 [Serotonin HCl] | 0.3 |
| CCC1=C[C@H]2CN3CCc4c([nH]c5ccccc45)[C@](C(=O)OC)(C2)[C@H]13 [Catharanthine] | -0.22 |
| C[N+]1(C)[C@@H]2C[C@@H](OC(=O)[C@H](CO)c3ccccc3)C[C@H]1[C@@H]1O[C@@H]12 [Methscopolamine] | 0.24 |
| C[C@H]1O[C@H](O[C@H]2[C@H](O)[C@@H](O)[C@@H](O)[C@H](O)[C@@H]2O)[C@@H](N)C[C@@H]1NC(=N)C(=O)O [Kasugamycin hydrochloride] | -0.04 |
| CN(C)[C@@H]1C(=O)C(C(N)=O)=C(O)[C@@]2(O)C(=O)C3=C(O)c4c(O)ccc(Cl)c4[C@@](C)(O)[C@H]3C[C@@H]12 [Chlortetracycline HCl] | 0.32 |
| NC(=O)CN1CCCC1=O [Piracetam] | 0.98 |
| CCCN1C[C@H](CSC)C[C@@H]2c3cccc4[nH]cc(c34)C[C@H]21 [Pergolide Mesylate] | -0.1 |
| CCCCCCCCCCCCCCCC[n+]1ccccc1 [Cetylpyridinium Chloride] | 49.4 |
| CN1[C@@H]2C[C@@H](OC(=O)[C@H](CO)c3ccccc3)C[C@H]1[C@@H]1O[C@@H]12 [Scopolamine HBr] | -0.88 |
| CC[C@H]1CN2CC[C@]3(C(=O)Nc4ccccc43)[C@@H]2C[C@@H]1/C(=C\OC)C(=O)OC [Rhynchophylline] | 0 |
| CN1C(=O)COc2c(C(=O)NC3CN4CCC3CC4)cc(Cl)cc21 (stereo not given) [Azasetron HCl] | 0.19 |
| CN(C)C(=O)Oc1cccc([N+](C)(C)C)c1 [Neostigmine Bromide] | -0.18 |
| CN[C@@H]1[C@@H](O)[C@@H](O[C@@H]2[C@@H](O)[C@H](O[C@H]3O[C@H](CN)CC[C@H]3N)[C@@H](N)C[C@H]2N)OC[C@]1(C)O.CN[C@@H]1[C@@H](O)[C@@H](O[C@@H]2[C@@H](O)[C@H](O[C@H]3O[C@H]([C@@H](C)N)CC[C@H]3N)[C@@H](N)C[C@H]2N)OC[C@]1(C)O.CN[C@@H]1[C@@H](O)[C@@H](O[C@@H]2[C@@H](O)[C@H](O[C@H]3O[C@H]([C@@H](C)NC)CC[C@H]3N)[C@@H](N)C[C@H]2N)OC[C@]1(C)O [Gentamicin Sulfate] | 0.46 |

| SMILES | z-score of subpopulation abundance |
| --- | --- |
| O=c1[nH]c2ccccc2n1CCCN1CCC(n2c(=O)[nH]c3cc(Cl)ccc32)CC1 [Domperidone] | 0.88 |
| CCN1CC2(OC(=O)c3ccccc3NC(C)=O)CCC(OC)C34C1C(CC23)C1(O)CC(OC)C2CC4C1(O)C2OC (stereo not given) [Lappaconitine] | -0.44 |
| CC(=O)OCC1=C(C(=O)O)N2C(=O)C(N)C2SC1 (stereo not given) [7-Aminocephalosporanic acid] | -0.76 |
| CNC1CC(N)C(O)C(OC2OC(CO)C(O)C3OC4(OC(C(N)CO)C(O)C(O)C4O)OC23)C1O (stereo not given) [Hygromycin B] | -0.53 |
| CC1(C)SC2C(N)C(=O)N2C1C(=O)O (stereo not given) [6-Aminopenicillanic acid] | -0.72 |
| C[N+](C)(C)CCCCCCCCCC[N+](C)(C)C [Decamethonium Bromide] | -0.4 |
| CCOC(=O)Nc1ccc(NCc2ccc(F)cc2)cc1N [Retigabine] | -0.4 |
| C#C[C@]1(O)C=C[C@H]2[C@@H]3CCC4=CC(=O)CC[C@@H]4[C@H]3CC[C@@]21CC [Gestodene] | -0.58 |
| Oc1cccc2cccnc12 [8-Hydroxyquinoline] | 0.11 |
| CC(C)=CCOc1c2occc2cc2ccc(=O)oc12 [Imperatorin] | 0.23 |
| CN(C)[C@@H]1C(=O)C(C(N)=O)=C(O)[C@@]2(O)C(=O)C3=C(O)c4c(O)cccc4[C@@](C)(O)[C@H]3C[C@@H]12 [Tetracycline HCl] | -0.58 |
| C[C@@H]1CC[C@H]2[C@@H](C)C(=O)O[C@@H]3O[C@@]4(C)CC[C@@H]1[C@]32OO4 [Artemisinin] | -0.59 |
| COc1ccc(C(CN(C)C)C2(O)CCCCC2)cc1 (stereo not given) [Venlafaxine HCl] | -0.19 |
| N#Cc1nn(-c2c(Cl)cc(C(F)(F)F)cc2Cl)c(N)c1[S+]([O-])C(F)(F)F (stereo not given) [Fipronil] | -0.22 |
| C[N+]12CCC(CC1)C(OC(=O)C(O)(c1ccccc1)c1ccccc1)C2 (stereo not given) [Clidinium Bromide] | 0.51 |
| CN1[C@@H]2CC[C@H]1C[C@@H](OC(=O)C(CO)c1ccccc1)C2 (stereo not given in full) [Atropine sulfate monohydrate] | -0.85 |
| Cc1cc(C(C#N)c2ccc(Cl)cc2)c(Cl)cc1NC(=O)c1cc(I)cc(I)c1O (stereo not given) [Closantel] | 0.27 |
| CN(C)[C@@H]1C(=O)C(C(N)=O)=C(O)[C@@]2(O)C(=O)C3=C(O)c4c(O)cccc4[C@@](C)(O)[C@H]3[C@H](O)[C@@H]12 [Oxytetracycline (Terramycin)] | 0.26 |
| CC[N+](C)(CC)CCOC(=O)C(O)(c1ccccc1)c1ccccc1 [Methylbenactyzine Bromide] | -1.18 |
| CC[C@H]1[C@@H]2C[C@H]3[C@@H]4N(C)c5ccccc5[C@]45C[C@@H]([C@@H]2[C@H]5O)N3[C@@H]1O [Ajmaline] | -0.76 |
